Vaccinia Venus: vaccinia inhibition (Venus reporter); 330,000 tested, 0.46% active; Vaccinia virus Venus reporter expression, fluorescence; Potency, µM (series often up to 36.5 µM), without a hit: top-dose activity change, negative = inhibition, most hits filed as inhibitors; AID 720580; calls by dose curve; tested in A549 cells; note: nearly all actives have a fitted effect of over 30% in size
Vaccinia mCherry: inhibitors of vaccinia virus infection (mCherry reporter signal) | Potency, µM (series often up to 36.5 µM), for inactives: at the top dose activity change, negative = inhibition, actives largely listed as inhibitors | Vaccinia virus mCherry reporter infection, fluorescence | 310,000 tested, 0.63% active; calls by dose curve; tested in A549 cells; note: nearly all actives have a fitted effect of over 35% in size
FMDV antiviral: antivirals against foot and mouth disease virus; FMDV antiviral cell-based qHTS; Potency, µM (doses to about 57.9 µM), inactives show top-dose activity change, negative = inhibition, most hits filed as inhibitors; 410,000 tested, 1.2% active; AID 1159524; calls by dose curve; tested in HEK293T cells; note: read-out not given here; nearly all actives have a fitted effect of over 45% in size
FBPA Giardia inh: Giardia lamblia aldolase inhibition; Potency, µM (titrated, usually from 59.6 µM), inactives show top-dose activity, negative = inhibition, usual class: inhibitors; purified Giardia FBPA; 290,000 tested, 0.71% active; A8B2U2; active = well fitted inhibition curve with a large enough effect; inconclusive = small, poorly fitted or top-dose-only effect, or effect the other way; note: nearly all actives have a fitted effect of over 55% in size
Target sequence (A8B2U2 whole entry, looked up): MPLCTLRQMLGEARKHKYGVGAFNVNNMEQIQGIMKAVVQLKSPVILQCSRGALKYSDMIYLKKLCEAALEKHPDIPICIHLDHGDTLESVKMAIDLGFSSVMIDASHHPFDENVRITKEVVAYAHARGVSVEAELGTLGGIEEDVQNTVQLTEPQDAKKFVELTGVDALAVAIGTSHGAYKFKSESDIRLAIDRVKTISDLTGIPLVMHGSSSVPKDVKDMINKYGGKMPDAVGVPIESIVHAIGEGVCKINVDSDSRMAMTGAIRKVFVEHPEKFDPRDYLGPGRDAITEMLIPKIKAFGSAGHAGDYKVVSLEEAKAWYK
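40 nM FBPA preincubated 10 min at RT with compound (up to 57.5 uM final), then substrate plus GAPDH/TPI/NAD/arsenate coupling and diaphorase/resazurin added. Fluorescence read after 20 min at RT, 525/598 nm.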
* = called active by the depositor; i = inactive; ? = inconclusive; . = not tested or not shown; ! = a repeat was not active; [ ] = another dose, or the depositor's remark. Sampled rows, rich in hits. Any-hit rate of the full collection: about 2.2%. % is set by controls: 0 for no effect and ±100 for the full control effect; potency is the fitted concentration of half-maximal effect.

SMILES	Vaccinia Venus	Vaccinia mCherry	FMDV antiviral	FBPA Giardia inh
COc1ccc(-c2cc(C)cc3c2OC(CNC(=O)/C=C/c2ccncc2)C3)nn1 (stereo not drawn)	-3.8%	-15.6%	-16.7%	.
CC1OC(O[C@@H]2C(O)CC(O[C@@H]3C(O)C[C@@H](OC4CC[C@]5(C)[C@H](CC[C@H]6[C@@H]5CC[C@]5(C)C(C7=CC(=O)OC7)C(O)C[C@@]65O)C4)OC3C)OC2C)CC(O)C1O (stereo partly drawn)	?	?	-28.8%	-11.9%
c1ccc2c(c1)[nH]c1c(N3CCSCC3)ncnc12	.	.	22.4µM*	0.5%
CCOC(=O)/C=C/C(=O)Nc1cccc([N+](=O)[O-])c1	0.3%	-14.7%	25.1µM*	-5.7%
CC(C)Cc1ccc(C(C)/C=C2/CCC(CN3CCCCC3)C2=O)cc1 (stereo not drawn)	-1.0%	-10.0%	39.8µM*	.
COc1ccccc1C1CN(CCNC(=O)c2cnsn2)Cc2ccccc2O1 (stereo not drawn)	-5.4%	-20.7%	9.3%	.
C=CCN(c1ccccc1OC)S(=O)(=O)c1cccc(C(=O)OCC(=O)c2c[nH]c3ccccc23)c1	-24.4%	-15.9%	?	-4.4%
O=[N+]([O-])c1ccc(Sc2nc3ccccc3o2)c([N+](=O)[O-])c1	?	?	35.5µM*	-18.3%
COc1ccc(N(C)C(=O)c2nc(-c3cccc(F)c3)n3c2CCCCC3)c(OC)c1	-11.6%	-13.6%	-8.1%	.
O=C(Nc1ccccc1)Nc1cccc(NC(=O)Nc2ccccc2)c1F	-17.9%	18.6%	21.1%	0.0%
COC1C(O)C(C)O[C@@H](OC2CC[C@@]3(C)C4CC[C@]5(C)C(C6=CC(=O)OC6)CC[C@@]5(O)C4CC[C@@H]3C2)C1O (stereo partly drawn)	?	?	?	0.8%
Cc1ccc(NC(=O)c2ccc(NC(=O)c3ccccc3)cc2)cc1C	10µM*	?	?	.
CCCNc1c(NS(=O)(=O)c2c(F)c(F)c(F)c(F)c2F)c(=O)oc2ccccc12	?	5.01µM*	-7.1%	.
CC(=O)c1cccc(NC(=O)c2cc3c(s2)-c2c(C)cccc2OC3)c1	20µM*	11.2µM*	?	.
C=C(C(=O)C(C)(C)O)C(O)c1ccc([N+](=O)[O-])cc1 (stereo not drawn)	.	.	.	-4.0%
O=C(COC(=O)c1ccc([N+](=O)[O-])o1)Nc1ccc(N2CCOCC2)cc1	.	.	-0.2%	.
CC12CCC3C(CCC4(O)CC(O)CCC34C=NO)C1(O)CCC2C1=COC(=O)C1 (stereo not drawn)	0.398µM*	31.6µM*	?	.
O=S1(=O)CC=C(CSC(=S)NC2CCS(=O)(=O)C2)C1 (stereo not drawn)	-3.2%	i	11.2µM*	?
O=C(NCCc1nnc2n1CCN(CC1CC=CCC1)CC2)c1ccc(F)cc1 (stereo not drawn)	-14.0%	i	-12.0%	.
CCN=c1scc(-c2ccc(F)cc2)n1/N=C/c1ccccn1	-8.2%	-7.5%	-13.5%	-9.1%
CS(=O)(=O)c1ccc(C(=O)OCC(=O)N2CCCC2)cc1[N+](=O)[O-]	-14.8%	-2.8%	.	.
Cc1ncc2c(c1CNC(=O)c1cncs1)CCN(C(=O)c1cc(F)c(F)cc1F)C2	-24.6%	i	-4.3%	.
CC1=NOC2(C1)N(C)c1ccccc1C2(C)C (stereo not drawn)	.	.	-0.1%	18.6%
COc1ccccc1C(=O)N[C@@H]1c2ccccc2C2(CCN(Cc3ccc(C)o3)CC2)[C@H]1O	-23.6%	-4.6%	-4.1%	.
COc1ccc(OC)c(-c2nnc3n2N=C(c2ccccc2OC)CS3)c1	.	.	.	-4.4%
SMILES	Vaccinia Venus	Vaccinia mCherry	FMDV antiviral	FBPA Giardia inh
N#CC(C#N)=C/C(C#N)=C(/N)N1CCN(c2ccc(Cl)cc2)CC1	.	.	17.8µM*	-2.7%
O/C(=C\c1nc2ccccc2nc1/C=C(\O)c1ccccc1)c1ccccc1	1.6%	-0.4%	?	3.15µM*
CC(=O)Nc1ccc(NC(=O)C(C)OC(=O)c2ccc(-n3cnnn3)cc2)cc1 (stereo not drawn)	5.2%	-6.2%	-14.6%	.
CC12CC[C@H]3[C@@H](CCC4(O)C[C@H](O)CCC34/C=N/NC(=O)c3ccccc3Cl)C1(O)CCC2C1=CC(=O)OC1 (stereo partly drawn)	.	.	-22.0%	1.9%
NC(=S)N=Nc1c(O)n(CCCl)c2ccccc12	1µM*	?	-20.7%	-12.6%
CSc1ccc(CN(C)C(=O)c2cc(=O)c3ccccc3o2)cc1	0.0%	-6.3%	17.1%	2.3%
CN(CCc1ccccc1)C(=O)c1ccc(NC(=O)Cc2ccc(NC(=O)C3CCCN(C(=O)C4CCC4)C3)cc2)cc1 (stereo not drawn)	?	10µM*	?	.
NC(Cc1ccc(C(F)(F)F)cc1)c1csc(Nc2ccccn2)n1 (stereo not drawn)	?	11.2µM*	-17.0%	.
CCN1/C(=C/C(C)=C/c2sc3ccccc3[n+]2CC)Sc2ccccc21	i	i	10µM*	-7.7%
Cn1ccc(C(=O)NCC2CCC3(CCN(Cc4cc(F)cc(F)c4)CC3)O2)n1 (stereo not drawn)	0.0%	i	-1.1%	.
O=C(Nc1ccc(Cl)cc1)N1CCN(c2ccc3nnc(-c4ccc(F)cc4)n3n2)CC1	11.2µM*	?	-28.4%	-6.9%
CC[C@H](C)[C@H](NC(=O)CNC(=O)[C@H](CCCNC(=N)N)NC(=O)[C@H](CO)NC(=O)[C@H](C)NC(=O)[C@H](Cc1ccc(O)cc1)NC(=O)[C@H](Cc1c[nH]c2ccccc12)NC(=O)[C@H](C)NC(=O)[C@@H]1CCCN1C(=O)[C@H](CC(N)=O)NC(=O)[C@@H](NC(=O)[C@H](CC(=O)O)NC(=O)[C@@H]1CCCN1C(=O)[C@@H](N)[C@@H](C)O)[C@@H](C)CC)C(=O)N[C@@H](CCCNC(=N)N)C(=O)N1CCC[C@H]1C(=O)N[C@H](C(=O)NCC(=O)N[C@@H](CCCNC(=N)N)C(=O)N[C@@H](Cc1ccccc1)C(N)=O)C(C)C	.	.	.	9.9%
C=CCn1c(-c2ccc(S(=O)(=O)N3CCOCC3)cc2)csc1=Nc1ccccc1	-22.3%	.	?	-18.2%
Oc1cc(-c2nc3ccccc3s2)cc2c1OCCN(Cc1cccn1-c1ncccn1)C2	-1.5%	-12.7%	36.5%	.
N#C/C(=C/c1ccc(Sc2nc3ccccc3[nH]2)o1)c1cccc(Br)c1	?	20µM*	?	-10.3%
CCCCCn1c(CN2CCN(c3cc(Cl)ccc3C)CC2)nc2c1c(=O)[nH]c(=O)n2C	.	.	28.2µM*	6.5%
CC(C)c1c(C(=O)NCc2cccnc2)cnn1-c1nccc(-c2ccccc2F)n1	-22.8%	-27.5%	-27.8%	.
CC1CCC(C(C)C)C(OC(=O)COC(=O)c2ccccc2N)C1 (stereo not drawn)	-11.1%	-5.0%	?	-5.8%
c1ccc(-c2nnnc3ccccc23)cc1	-14.2%	-2.9%	-0.9%	4.6%
CCC(C)Cn1cnc2c(Sc3c([N+](=O)[O-])ncn3C)nc(N)nc21 (stereo not drawn)	?	15.8µM*	?	.
Cc1cccc(CNC(=O)c2c3n(c(C)cc2=O)-c2ccccc2SC(c2sccc2C)C3)n1 (stereo not drawn)	11.6%	-1.8%	-0.4%	.
COc1ccc(CCNC(=O)c2ccc(CS(=O)(=O)Cc3cccc(C)c3)o2)cc1OC	-4.5%	-13.4%	39.8µM*	.
Cc1ccc2c(C(=O)CNc3nc(C)c(C)s3)c(C)[nH]c2c1	-21.7%	-25.4%	.	.
O=C(c1ccc(S(=O)(=O)N2CCCCC2)cc1)N1CCN(CCN2C(=O)c3cccc4cccc(c34)C2=O)CC1	-4.3%	-2.0%	15.8µM*	0.0%
COc1cc(/C=C/C(=O)C2C(=O)C=C(C)OC2=O)cc(OC)c1O (stereo not drawn)	81.8%	58.0%	17.8µM*	?
CC(C)c1c(C(=O)NCC2(N3CCCCC3)CCCC2)cnn1-c1nccc(-c2ccco2)n1	-10.7%	-14.6%	1.0%	.
CCOc1ccc(Nc2nc(N)c3ccccc3n2)cc1	?	?	8.91µM*	?
O=C(Nc1ccccc1)c1ccc(-c2ccc([N+](=O)[O-])cc2)o1	-14.6%	-3.9%	1.2%	-0.3%
COc1ccccc1S(=O)(=O)Cc1ccc(C(=O)N2CCN(c3ccc(C)cc3)C(C)C2)o1 (stereo not drawn)	?	-18.2%	31.6µM*	6.2%
CCn1c(=O)c([N+](=O)[O-])c(NCCN(C)C)c2ccccc21	.	.	-10.2%	-12.1%
